# Data: PubChem BioAssay AID1650 (Southern Research Specialized Biocontainment Screening …, 2009)
# Potency and affinity values are given separately. A number with no mark means an inactive call. The rule behind the calls is not given here.
# Assay: host cell cytotoxicity of antiviral hits, dose response, cytotoxicity control for West Nile virus antiviral project, secondary assay (AID 1650)
# Conditions: Mammalian host cell viability, cytotoxicity counter-screen; series mostly up to 10 µM; viability: at the top concentration
row,Compound,viability
1,Cc1nn(CC(=O)NCc2ccc(OC(C)C)cc2)c(=O)c2cc(-c3ccccc3)nn12,89.4% [at 20 µM]
2,CCCN(CCC)CCCNC(=S)Nc1ccc2nc(N3CCCC3)cc(C)c2c1,78% [at 20 µM]
3,Brc1ccc2c(c1)CN1CCCC1=N2,81.5%
4,CN1CCN(c2ccc(S(=O)(=O)N3CCCCC3)cc2NC(=O)c2ccc3ccccc3c2)CC1,85.4%
5,N=C1C(c2nc(-c3ccc(Cl)cc3)cs2)=C(O)CN1CCCN1CCOCC1,92.8%
6,CCN1CCN(CCCNC(=O)c2ccc3c(Cl)c4c(nc3c2)CCCC4)CC1,86.8%
7,Cc1cccc2c1NC(=O)/C2=C\C(=O)c1cccs1,82.2%
8,Cc1cc(N2CCCC2)nc2ccc(NC(=S)NCCCN3CCC(C)CC3)cc12,79.8% [at 20 µM]
9,CCN(CC)S(=O)(=O)c1ccc2c(c1)c(=O)c(C(=O)NCCOC)cn2C,83.3%
10,COc1ccc(/C=C2\SC(=S)N(CCC(=O)NCCc3ccc(O)cc3)C2=O)cc1,79.8% [at 20 µM]
11,CCN1CCN(c2ncc(C(=O)Nc3cc(Cl)c(OC)cc3OC)c3ccccc23)CC1,86.6%
12,CCN1CCN(CCCNC(=O)c2cc3c(s2)-c2ccccc2OC3)CC1,74.8%
13,COc1ccc2[nH]c3nc(SCc4nnc(-c5ccc(C)cc5)o4)nnc3c2c1,80.5%
14,O=C(CNC(=S)N(Cc1ccccc1F)C1CCCCC1)NCC1CCCO1 (stereo not given),82.8%
15,Cc1cc(C)cc(N(CC(=O)NCc2ccco2)S(=O)(=O)c2c(C)noc2C)c1,80.5%
16,Cn1c(N)c(C(=O)CSc2nc3ccccc3c(=O)n2CCCN2CCOCC2)c(=O)n(C)c1=O,87.8%
17,COc1ccc(CNCCC(c2ccc(OC(C)C)cc2)c2ccccc2OC)cc1OC (stereo not given),70.5% [at 20 µM]
18,COc1ccc([C@@H]2[C@@H]3C(=O)N(C(C)(C)C)C(=O)[C@@H]3[C@]3(Cc4ccccc4)C(=O)N(c4ccc(Br)cc4)C(=O)N23)cc1,84.2% [at 20 µM]
19,N#Cc1cc(-c2ccc(Cl)cc2)cnc1Sc1ccc(F)cc1,83.1% [at 20 µM]
20,CC1CCN(c2nc3ccc(C(=O)NCCCN4CCCCC4C)cc3s2)CC1 (stereo not given),78.7%

row,Compound,viability
1,CCN(CC)S(=O)(=O)c1cc(C(=O)Nc2cc(Cl)ccc2N2CCN(C)CC2)ccc1Cl,82.8%
2,CCCC1=Nc2cc(C(=O)NCCN3CCCC3)ccc2Sc2ccccc21,81.4%
3,CCOC(=O)c1c(CC(C)C)csc1/N=C/C1=C(O)CCCC1=O,92% [at 20 µM]
4,CCCCn1c(=N)n(CC(O)COc2ccc(C)cc2)c2ccccc21 (stereo not given),84.4%
5,COc1ccc(-c2cc(-c3ccc(OC)cc3)nc(-c3ccc4c(c3)NC(=O)CO4)c2)cc1,79.2% [at 20 µM]
6,CC(=O)Oc1ccc(-c2ccc(C(=O)OCC(=O)N(C)CC(=O)Nc3ccccc3Cl)cc2)cc1,77.2%
7,Cc1cccc(/C=C2/Sc3ccc(C(=O)NCCCN4CCOCC4)cc3NC2=O)c1,92.8%
8,O=C(NC1CCCCC1)C(c1ccc(Cl)cc1)N(C(=O)c1ccccn1)c1cccnc1 (stereo not given),79.4%
9,O=[N+]([O-])c1cc(-c2nnc(Nc3ccc(O)cc3)c3ccccc23)ccc1N1CCOCC1,73.3% [at 20 µM]
10,O=C(CCCN1C(=O)/C(=C\c2ccccc2)SC1=S)Nc1ccc(O)cc1,72.3% [at 20 µM]
11,COc1ccc(C(=O)CSc2nnc(-c3ccc(S(=O)(=O)N4CCOCC4)cc3)o2)cc1,93.2% [at 20 µM]
12,COc1cc(C=Nc2c(C)cc(C)cc2C)ccc1OC(C)=O,92.2%
13,CN1CCN(NC(=O)c2cc(-c3ccc(Br)s3)nc3ccccc23)CC1,83.9%
14,CCN(CC)CCNC(=O)c1ccc(NC(=O)c2cccc(S(=O)(=O)N3c4ccccc4CC3C)c2)cc1 (stereo not given),85.1%
15,CCOc1ccc(-c2cc(C(=O)NCCCN3CCN(CC)CC3)c3ccccc3n2)cc1,82%
16,CCOC(=O)c1c(NC(=O)CN(C)C2CCN(C)CC2)sc(C(=O)Nc2ccccc2)c1C,84.1% [at 20 µM]
17,Cn1c(N/N=C/c2c[nH]c3ccccc23)nc2ccccc21,80.1%
18,CCCCN(C)CCNC(=S)Nc1ccc2nc(N3CCN(CC)CC3)cc(C)c2c1,83.8%
19,O=C(CCN1C(=O)/C(=C\c2ccccc2Cl)SC1=S)N1CCN(c2ccccc2)CC1,76.2% [at 20 µM]
20,CC(=O)N[C@@H](C)C(=O)N1CCC(n2nccc2NC(=O)CCCc2ccccc2)CC1,91.7%
